Source: PMC7862700, “An all-to-all approach to the identification of sequence-specific readers for epigenetic DNA modifications on cytosine”

Key:
Test in all cases: DAPPL (digital affinity profiling via proximity ligation, sequencing); 10 mM Tris-HCl pH 7.5, 50 mM NaCl, 1 mM DTT, 4% glycerol, room temperature, 30 min; GST-TFs on glutathione beads, 16-mer random dsDNA library, 0.1% formaldehyde crosslink after washing; high values mean tight binding
Settings in all cases: protein: recombinant; tags: N-terminal GST; dsDNA, one strand shown
FLI1 = target: T1, FLI1 (Homo sapiens, UniProt Q01543 1-452)
T1 sequence: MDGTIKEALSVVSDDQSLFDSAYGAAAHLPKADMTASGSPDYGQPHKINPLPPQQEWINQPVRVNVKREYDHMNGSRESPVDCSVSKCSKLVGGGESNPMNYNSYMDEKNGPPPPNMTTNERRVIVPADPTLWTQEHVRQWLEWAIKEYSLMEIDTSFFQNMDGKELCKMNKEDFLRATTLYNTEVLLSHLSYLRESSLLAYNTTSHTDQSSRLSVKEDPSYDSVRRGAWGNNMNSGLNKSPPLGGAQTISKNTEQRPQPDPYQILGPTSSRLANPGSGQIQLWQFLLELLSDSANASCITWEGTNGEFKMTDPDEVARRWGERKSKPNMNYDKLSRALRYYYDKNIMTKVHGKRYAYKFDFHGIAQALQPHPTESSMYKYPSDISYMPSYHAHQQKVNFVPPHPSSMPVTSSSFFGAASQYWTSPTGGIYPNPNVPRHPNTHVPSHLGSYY
Outline: (§1)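 Pools were built from human transcription factors expressed in yeast as GST fusions, captured on glutathione beads and DNA-barcoded, along with a tag-only sample. Incubation with 200 nmole of a 16-mer random double-stranded DNA library lasted 30 min at room temperature in Tris/NaCl/DTT/glycerol buffer, and was followed by washing, 0.1% formaldehyde crosslinking, proximity ligation, PCR amplification and Illumina NextSeq500 sequencing. Binding signal is the quotient of each hexamer's read frequency for a factor and its frequency for the tag-only sample.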

ERG = target: T2, ERG (Homo sapiens, UniProt P11308 1-479)
T2 sequence: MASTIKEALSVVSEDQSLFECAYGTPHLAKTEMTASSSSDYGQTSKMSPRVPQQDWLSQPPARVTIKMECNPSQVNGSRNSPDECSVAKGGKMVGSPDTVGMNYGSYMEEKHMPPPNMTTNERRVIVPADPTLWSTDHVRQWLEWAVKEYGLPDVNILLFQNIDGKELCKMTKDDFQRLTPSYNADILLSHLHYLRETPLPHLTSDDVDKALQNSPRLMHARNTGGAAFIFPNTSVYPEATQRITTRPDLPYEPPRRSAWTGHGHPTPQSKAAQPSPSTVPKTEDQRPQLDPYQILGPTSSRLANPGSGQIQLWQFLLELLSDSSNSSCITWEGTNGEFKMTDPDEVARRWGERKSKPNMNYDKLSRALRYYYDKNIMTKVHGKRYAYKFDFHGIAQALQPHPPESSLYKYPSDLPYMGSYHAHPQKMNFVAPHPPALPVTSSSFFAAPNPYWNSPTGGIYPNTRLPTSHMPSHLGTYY
Outline: as §1

SPI1 = SPI1 (Homo sapiens, UniProt P17947 1-270)
Outline: as §1

SPIB = SPIB (Homo sapiens, UniProt Q01892 1-262)
Chain of SPIB (Q01892 whole entry): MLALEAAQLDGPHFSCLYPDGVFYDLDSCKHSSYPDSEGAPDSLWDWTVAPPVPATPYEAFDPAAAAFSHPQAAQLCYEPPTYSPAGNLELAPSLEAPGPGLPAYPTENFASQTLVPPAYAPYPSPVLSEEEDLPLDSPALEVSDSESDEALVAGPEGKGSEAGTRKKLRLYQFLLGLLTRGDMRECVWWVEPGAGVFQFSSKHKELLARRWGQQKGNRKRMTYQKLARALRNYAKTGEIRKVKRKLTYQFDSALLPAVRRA
Outline: as §1

ELK3 = target: T3, ELK3 (Homo sapiens, UniProt P41970 1-407)
T3 sequence: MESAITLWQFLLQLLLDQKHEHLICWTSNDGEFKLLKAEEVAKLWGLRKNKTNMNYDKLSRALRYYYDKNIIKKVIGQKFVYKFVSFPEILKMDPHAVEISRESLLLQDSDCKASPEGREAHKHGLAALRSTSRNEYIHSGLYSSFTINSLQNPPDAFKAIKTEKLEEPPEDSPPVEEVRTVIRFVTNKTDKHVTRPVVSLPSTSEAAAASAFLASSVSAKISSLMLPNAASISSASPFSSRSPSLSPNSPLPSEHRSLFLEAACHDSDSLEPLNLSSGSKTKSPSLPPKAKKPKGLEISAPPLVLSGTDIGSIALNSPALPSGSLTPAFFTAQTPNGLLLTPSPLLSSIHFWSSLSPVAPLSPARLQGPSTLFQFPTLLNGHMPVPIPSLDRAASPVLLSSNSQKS
Outline: as §1

ETV5 = ETV5 (Homo sapiens, UniProt P41161 1-510)
Chain of ETV5 (P41161 whole entry): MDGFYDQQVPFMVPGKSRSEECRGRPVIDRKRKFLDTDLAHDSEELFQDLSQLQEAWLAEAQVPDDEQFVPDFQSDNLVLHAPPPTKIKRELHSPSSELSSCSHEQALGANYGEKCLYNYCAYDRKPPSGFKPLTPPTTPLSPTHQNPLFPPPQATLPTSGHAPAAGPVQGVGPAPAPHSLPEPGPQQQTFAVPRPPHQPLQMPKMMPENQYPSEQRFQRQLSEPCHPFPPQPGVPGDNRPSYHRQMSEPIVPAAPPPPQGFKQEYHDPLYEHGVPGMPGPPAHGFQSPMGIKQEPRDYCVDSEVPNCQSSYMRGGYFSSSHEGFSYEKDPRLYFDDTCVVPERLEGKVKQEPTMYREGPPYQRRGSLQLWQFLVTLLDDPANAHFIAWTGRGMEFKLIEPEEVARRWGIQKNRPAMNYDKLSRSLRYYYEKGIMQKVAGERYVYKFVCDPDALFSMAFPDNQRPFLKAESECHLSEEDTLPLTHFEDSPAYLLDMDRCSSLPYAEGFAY
Outline: as §1

ELF4 = ELF4 (Homo sapiens, UniProt Q99607 1-663)
Chain of ELF4 (Q99607 whole entry): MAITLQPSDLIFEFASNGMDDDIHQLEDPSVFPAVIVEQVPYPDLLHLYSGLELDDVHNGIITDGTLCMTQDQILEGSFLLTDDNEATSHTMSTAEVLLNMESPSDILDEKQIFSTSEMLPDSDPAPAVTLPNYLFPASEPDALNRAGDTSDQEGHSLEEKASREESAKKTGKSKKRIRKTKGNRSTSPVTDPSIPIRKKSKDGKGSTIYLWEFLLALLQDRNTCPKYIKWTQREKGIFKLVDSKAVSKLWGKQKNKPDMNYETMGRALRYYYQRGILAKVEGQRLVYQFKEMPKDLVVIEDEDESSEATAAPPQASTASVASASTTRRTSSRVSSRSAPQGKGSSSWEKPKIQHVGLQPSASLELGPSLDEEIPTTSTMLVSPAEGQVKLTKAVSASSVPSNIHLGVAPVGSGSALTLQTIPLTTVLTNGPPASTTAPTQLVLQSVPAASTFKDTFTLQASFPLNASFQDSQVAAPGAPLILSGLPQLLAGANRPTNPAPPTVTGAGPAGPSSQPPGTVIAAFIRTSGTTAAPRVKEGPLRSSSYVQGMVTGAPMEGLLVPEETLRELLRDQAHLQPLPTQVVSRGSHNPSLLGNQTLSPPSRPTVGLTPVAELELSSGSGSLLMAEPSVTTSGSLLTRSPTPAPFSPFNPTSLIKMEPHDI
Outline: as §1

ETV2 = target: T4, ETV2 (Homo sapiens, UniProt O00321 1-342)
T4 sequence: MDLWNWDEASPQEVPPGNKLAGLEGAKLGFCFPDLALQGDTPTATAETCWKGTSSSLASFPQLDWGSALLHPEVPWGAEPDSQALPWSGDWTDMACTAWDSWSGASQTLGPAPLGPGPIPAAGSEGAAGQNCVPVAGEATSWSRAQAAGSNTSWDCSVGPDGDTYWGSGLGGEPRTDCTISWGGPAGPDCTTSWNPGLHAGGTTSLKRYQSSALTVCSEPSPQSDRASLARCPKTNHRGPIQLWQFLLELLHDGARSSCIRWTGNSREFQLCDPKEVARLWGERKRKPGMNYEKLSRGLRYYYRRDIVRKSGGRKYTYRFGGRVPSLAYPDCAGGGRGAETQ
Outline: as §1

ETV1 = ETV1 (Homo sapiens, UniProt P50549 1-477)
Chain of ETV1 (P50549 whole entry): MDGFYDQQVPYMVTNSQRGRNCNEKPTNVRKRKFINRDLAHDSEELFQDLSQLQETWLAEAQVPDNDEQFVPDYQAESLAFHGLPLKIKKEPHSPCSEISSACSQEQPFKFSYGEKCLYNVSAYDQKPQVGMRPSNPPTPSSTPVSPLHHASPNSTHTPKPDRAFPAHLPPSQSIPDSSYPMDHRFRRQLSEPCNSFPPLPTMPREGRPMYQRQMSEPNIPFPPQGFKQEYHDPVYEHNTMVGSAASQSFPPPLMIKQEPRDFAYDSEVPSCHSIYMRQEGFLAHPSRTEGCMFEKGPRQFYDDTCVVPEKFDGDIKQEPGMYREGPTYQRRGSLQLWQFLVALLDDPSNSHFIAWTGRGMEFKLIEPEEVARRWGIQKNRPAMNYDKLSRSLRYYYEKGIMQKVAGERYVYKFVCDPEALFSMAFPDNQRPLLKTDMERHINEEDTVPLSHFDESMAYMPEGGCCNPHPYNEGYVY
Outline: as §1

ETV3L = target: T5, ETV3L (Homo sapiens, UniProt Q6ZN32 1-361)
T5 sequence: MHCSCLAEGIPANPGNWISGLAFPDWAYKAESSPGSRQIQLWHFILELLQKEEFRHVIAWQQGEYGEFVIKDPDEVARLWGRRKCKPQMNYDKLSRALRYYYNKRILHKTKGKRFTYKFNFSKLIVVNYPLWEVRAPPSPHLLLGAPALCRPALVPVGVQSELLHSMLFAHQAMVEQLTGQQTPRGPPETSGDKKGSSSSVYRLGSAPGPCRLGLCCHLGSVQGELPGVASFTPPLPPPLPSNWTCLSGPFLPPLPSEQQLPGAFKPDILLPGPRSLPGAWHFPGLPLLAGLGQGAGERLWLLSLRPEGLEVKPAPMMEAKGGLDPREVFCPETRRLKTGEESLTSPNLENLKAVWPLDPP
Outline: as §1

ETV7 = target: T6, ETV7 (Homo sapiens, UniProt Q9Y603 1-341)
T6 sequence: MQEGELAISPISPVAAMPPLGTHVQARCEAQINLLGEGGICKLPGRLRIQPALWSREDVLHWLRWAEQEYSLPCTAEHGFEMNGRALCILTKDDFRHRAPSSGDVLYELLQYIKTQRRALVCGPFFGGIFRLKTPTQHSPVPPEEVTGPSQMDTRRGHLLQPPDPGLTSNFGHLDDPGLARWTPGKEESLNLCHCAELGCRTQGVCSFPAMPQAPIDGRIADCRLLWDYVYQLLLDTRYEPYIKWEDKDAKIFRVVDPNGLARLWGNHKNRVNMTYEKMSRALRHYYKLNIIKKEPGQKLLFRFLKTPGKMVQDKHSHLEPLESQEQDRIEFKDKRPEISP
Outline: as §1

ETV3 = target: T7, ETV3 (Homo sapiens, UniProt P41162-2 1-143)
T7 sequence: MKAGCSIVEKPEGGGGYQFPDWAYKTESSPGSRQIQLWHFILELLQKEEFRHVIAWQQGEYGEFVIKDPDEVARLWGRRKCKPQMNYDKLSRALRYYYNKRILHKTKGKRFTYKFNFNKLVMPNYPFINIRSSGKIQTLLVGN
Outline: as §1

ETV6 = ETV6 (Homo sapiens, UniProt P41212 1-452)
Chain of ETV6 (P41212 whole entry): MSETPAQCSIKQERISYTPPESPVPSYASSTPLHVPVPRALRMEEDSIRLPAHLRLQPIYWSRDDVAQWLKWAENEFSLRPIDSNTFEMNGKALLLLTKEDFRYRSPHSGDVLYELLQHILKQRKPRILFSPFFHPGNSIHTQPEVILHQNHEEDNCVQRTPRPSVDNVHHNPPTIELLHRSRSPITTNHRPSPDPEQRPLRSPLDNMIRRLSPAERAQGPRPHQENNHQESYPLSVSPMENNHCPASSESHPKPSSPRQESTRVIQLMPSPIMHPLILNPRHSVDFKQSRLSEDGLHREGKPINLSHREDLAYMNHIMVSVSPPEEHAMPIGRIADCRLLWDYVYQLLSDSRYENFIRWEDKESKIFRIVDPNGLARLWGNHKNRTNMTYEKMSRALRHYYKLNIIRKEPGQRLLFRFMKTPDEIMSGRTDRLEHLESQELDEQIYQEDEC
Outline: as §1

AGTGCC
binding signal (FLI1): 1.06 fold enrichment (6-mer frequency, TF over GST control)
binding signal (ERG): 1.01 fold enrichment (6-mer frequency, TF over GST control)
binding signal (SPI1): 1.32 fold enrichment (6-mer frequency, TF over GST control)
binding signal (SPIB): 1.01 fold enrichment (6-mer frequency, TF over GST control)
binding signal (ELK3): 1.05 fold enrichment (6-mer frequency, TF over GST control)
binding signal (ETV5): 1.03 fold enrichment (6-mer frequency, TF over GST control)
binding signal (ELF4): 1.01 fold enrichment (6-mer frequency, TF over GST control)
binding signal (ETV2): 1.08 fold enrichment (6-mer frequency, TF over GST control)
binding signal (ETV1): 1.04 fold enrichment (6-mer frequency, TF over GST control)
binding signal (ETV3L): 1.07 fold enrichment (6-mer frequency, TF over GST control)
binding signal (ETV7): 1.05 fold enrichment (6-mer frequency, TF over GST control)
binding signal (ETV3): 1.05 fold enrichment (6-mer frequency, TF over GST control)
binding signal (ETV6): 1.16 fold enrichment (6-mer frequency, TF over GST control)
